# Where “and” joins values, the source holds several entries; their conditions need not be identical. Equal values may be shown once. Among all 220,000 compounds or so, about 2,000 (0.91%) were called active. Not shown: some 2% with an inconclusive outcome. The list is a sample of the results. Measured potencies and affinities stand elsewhere. Unmarked numbers belong to inactive results. No stated cut-off is given here; in the data, inconclusive means inhibition above about 80% without an active follow-up result; inactive means below that; test concentration not stated here.
# Assay: M. tuberculosis H37Rv growth inhibitors, H37Rv strain (AID 1626);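 further: bacteria incubated seven days before Alamar blue readout; 0% = bacteria only wells and 100% = bacteria with antibiotic wells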
# Conditions: active compounds read high, concentration not given here
row,SMILES,inhibition
1,CCN(CC(=O)NCc1ccc(F)cc1)CC(=O)Nc1ccccc1-c1ccccc1,-6.65%
2,C=CCN1C(=O)C(CC(=O)Nc2ccccc2F)S/C1=N\c1nccs1 (centres undefined),6.25%
3,CCCNC(=O)C(=O)NCCC1=CCCCC1,-4.88%
4,COc1cccc(OC)c1C(=O)Nc1c(C)n(C)n(-c2ccccc2)c1=O,0.17%
5,O=C(COc1ccc(Br)cc1CO)Nc1ccc(F)cc1,9.43%
6,CCCCN(C)C(=O)C(Cc1ccccc1)NS(=O)(=O)c1ccc2c(c1)CCC(=O)N2 (centres undefined),-4.66%
7,CNC(=S)N(Cc1ccco1)Cc1cc2cc(OC)ccc2[nH]c1=O,-3.07%
8,CCCCCCNC(=O)N1C/C=C\C(c2ccc(OC)cc2)N(Cc2ccc(F)cc2)C(=O)C1 (centres undefined),-0.25%
9,C[n+]1c2n(c3ccccc31)N=C(c1ccccc1)CS2,-4.82% and 0%
10,C[n+]1c2n(c3ccccc31)N=C(c1ccc(-c3ccccc3)cc1)CS2,5.47%
11,O=C(N/N=C/c1ccc2c(c1)OCO2)c1ccc(COc2cccc3cccnc23)cc1,0.48%
12,COCC(=O)NNC(=S)Nc1cccc(C)c1C,9.36%
13,COC(=O)c1ccc(C(=O)OC)c(NC(=S)N2CCOCC2)c1,5.12%
14,CCN(CC)C(=O)CSc1nnc2nnc3cc(C)ccc3n12,65.9%
15,CCN(CC)C(=O)CSc1nnc2nnc3cc(OC)ccc3n12,44%
16,CCOc1ccc(-c2onc(C(F)(F)F)c2-c2cscn2)c(O)c1,6.75%
17,COc1cc(/C=C/C(=O)O)cc(S(=O)(=O)Nc2ccccc2Oc2ccccc2)c1OC,-0.26%
18,CSc1sc(C(=O)N2CCCCC2)c(-c2cccs2)c1C#N,-3.75%
19,COc1ccc(C2=NC(C(F)(F)F)(C(F)(F)F)c3c(n(C)c(=O)n(C)c3=O)N2)cc1,-0.04%
20,Cn1c2c(c(=O)n(C)c1=O)C(C(F)(F)F)(C(F)(F)F)N=C(c1ccccc1Cl)N2,-9.88%

row,SMILES,inhibition
1,CCOC(=O)c1c(CN2CCC(C)CC2)n(C)c2cc(Br)c(OC)cc12,11.6%
2,COc1ccccc1NS(=O)(=O)c1cc(C)ccc1C,-7.48%
3,CC(NC(=O)c1ccccc1F)c1nnc(SCc2nc3ccccc3c(=O)[nH]2)n1C (centres undefined),-3.02%
4,Cc1c(-c2ccccc2)sc2nc[nH]c(=S)c12,89.6%
5,O=c1[nH]cnc2sc(-c3ccccc3)cc12,40%
6,CNc1ncnc2sc(-c3ccccc3)cc12,-0.065%
7,Cc1sc2nc(Cc3ccccc3)[nH]c(=O)c2c1-c1ccccc1,-4.69%
8,c1ccc2c(c1)NC1(CCCCCC1)n1c-2nc2ccccc21,-3.46%
9,COc1ccc(CCn2c(-c3ccc(Cl)cc3)n[nH]c2=S)cc1OC,1.97%
10,COc1ccc(C(=O)NCCc2nnc3ccc(SCC(=O)Nc4cc(C)on4)nn23)cc1,14.5%
11,COc1ccc(C(CC(=O)Nc2nccs2)n2cccc2)cc1 (centres undefined),-4.49%
12,O=[N+]([O-])c1ccc(-n2nnnc2-c2ccccc2)cc1,1.98%
13,CCOC(=O)c1nnn(-c2ccc([N+](=O)[O-])cc2[N+](=O)[O-])c1C,-6.3%
14,Cc1ccc(-c2csc3nc(C)n(N)c(=O)c23)cc1,3.11%
15,COc1ccc(C(=O)COC(=O)CNC(=O)C2CCCCC2)c(OC)c1,-2.99%
16,COc1ccc(O)c(C(=O)CC(=O)c2ccc(F)cc2)c1,-1.1%
17,COc1ccc(O)c(C(=O)CC(=O)c2ccccc2)c1,0.06%
18,COc1ccccc1CCNC(=O)Cc1cccs1,4.99%
19,Cc1cccc(N(CC(N)=O)S(C)(=O)=O)c1C,9.11%
20,Cc1ccc2nc(NC(=O)C(NS(=O)(=O)c3cccc4nsnc34)C(C)C)sc2c1 (centres undefined),11.5%

row,SMILES,inhibition
1,COc1ccc(NC(=S)NCc2ccco2)c(OC)c1,-0.51%
2,CCOc1ccc(CCNC(=O)CSc2cc(=O)n(C)c3cc(Cl)ccc23)cc1OCC,-8.35%
3,COc1ccc(OC)c(N/C(C)=C/C(=O)c2ccc(C)o2)c1,-3.01%
4,COc1ccc(N/C=C\C(=O)c2ccc3c(c2)OCO3)cc1,77.1%
5,COC(=O)c1ccc(N/C=C\C(=O)c2ccc3c(c2)OCO3)cc1,17.8%
6,CC(=O)Nc1ccc(N/C=C/C(=O)c2ccc(C)o2)cc1,7.24%
7,COc1ccc(C(=O)/C=C(\C)Nc2ccc3c(c2)OCO3)cc1,53.2%
8,CCOc1ccc(N/C(C)=C/C(=O)c2ccc3c(c2)OCCO3)cc1,77.8%
9,COCCN(CCOC)C(=O)C1CCCN(S(=O)(=O)c2ccc(NC(=O)OC)cc2)C1 (centres undefined),-2.59%
10,COc1cccc(Oc2coc3cc(OC(=O)N4CCOCC4)ccc3c2=O)c1,-2.14%
11,CN(C)CCCN(C(=O)c1ccc(S(=O)(=O)N(C)C)cc1)c1nc2cc3c(cc2s1)OCO3,-1.53%
12,CCOC(=O)c1ccccc1NC(=O)Cn1cnc2c(nnn2-c2ccc(C)cc2)c1=O,1.13%
13,O=[N+]([O-])c1ccc(N2CCN(S(=O)(=O)c3ccccc3)CC2)cc1NCc1ccco1,-1.65%
14,O=S(=O)(NCc1ccccc1)c1ccc(S(=O)(=O)N(Cc2ccccn2)C2CCCC2)cc1,-1.41%
15,O=C1CC(/C=C/c2ccncc2)=Nc2ccccc2N1,-0.28%
16,O=C1CC(/C=C/c2ccccc2)=Nc2ccccc2N1,2.15%
17,CCOc1cccc(-c2cc(-c3n[nH]c(=S)n3CC)c3ccccc3n2)c1,14.2%
18,COc1ccc(CNC(=O)COC(=O)C2CCN(S(=O)(=O)c3ccccc3C(F)(F)F)CC2)cc1,1.6%
19,CC1C(c2ccccc2)C(C#N)(C#N)C2(C#N)C(=O)NC1(N)C2C (centres undefined),-0.87%

# From PubChem BioAssay AID1626 (SRMLSC, 2009)
